Results with a measured potency or affinity are listed apart. Records with an inconclusive call do not appear.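 Rule for the calls: active = a valid curve of falling signal whose half-effect concentration is at most ten times the top tested dose; inconclusive = flat curve at 30 to 70% inhibition, or poor fit; inactive = signal rise, flat within 30%, or potency beyond limit.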
molecular target: Scavenger receptor class B member 1 (Mus musculus) (UniProt Q61009); assay: inhibitors of SR-BI mediated HDL lipid uptake, dose response, ldlA[mSR-BI] cells, fluorescence, cherry pick (AID 493194); conditions: CHO ldlA[mSR-BI] DiI-HDL uptake fluorescence, 3 h; series mostly up to 35 µM; activity change, negative = inhibition: at the top concentration;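 note: CHO cells lacking LDL receptor and overexpressing mouse SR-BI; cellular uptake of fluorescently labeled HDL measured as cell fluorescence; 0% = median of neutral control wells and -100% = median of positive control wells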
Sequence (Q61009 whole entry, looked up): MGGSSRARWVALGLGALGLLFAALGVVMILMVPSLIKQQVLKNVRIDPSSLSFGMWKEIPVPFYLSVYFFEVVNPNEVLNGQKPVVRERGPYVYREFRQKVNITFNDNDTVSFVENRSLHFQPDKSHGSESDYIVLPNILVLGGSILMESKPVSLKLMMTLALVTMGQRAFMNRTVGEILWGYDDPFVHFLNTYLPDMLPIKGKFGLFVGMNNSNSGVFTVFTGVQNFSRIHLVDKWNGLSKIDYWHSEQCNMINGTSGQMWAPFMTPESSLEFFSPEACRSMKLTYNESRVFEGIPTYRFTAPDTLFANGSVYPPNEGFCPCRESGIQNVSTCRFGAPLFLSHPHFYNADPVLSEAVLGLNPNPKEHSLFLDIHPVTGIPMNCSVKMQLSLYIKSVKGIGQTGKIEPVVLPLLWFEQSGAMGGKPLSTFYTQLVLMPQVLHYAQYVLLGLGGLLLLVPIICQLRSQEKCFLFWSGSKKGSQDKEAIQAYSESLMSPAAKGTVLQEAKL

Activity change, negative = inhibition, inactive:
Cc1cc(C)cc(NC(=O)c2ccc3c(c2)CCN3S(C)(=O)=O)c1 -12.6%
CCC1CCCCN1C(=O)CSc1nnc(-c2ccco2)o1 (stereo not drawn) 43.3%
Cc1ccc(-c2cc(C(=O)Nc3ccc(S(=O)(=O)Nc4onc(C)c4C)cc3)[nH]n2)c(O)c1 79%
CCOC(=O)C1=CN(c2cccc(F)c2)C=C(C(=O)OCC)C1c1cc(OC)c(O)c([N+](=O)[O-])c1 14.7%
COc1ccc(NC(=O)C2CCN(C(=O)c3ccc(OC)cc3)CC2)cc1 32.3%
Cc1ccccc1C(=O)Nc1cc(NC(=O)c2ccccc2C)cc(C(=O)O)c1 30.6%
Fc1ccc(-c2cc(-c3cccs3)cc(-c3ccccc3)n2)cc1 37.5%
CCCn1c(=O)[nH]c(=O)c2c1nc(-c1ccc(OC(F)(F)C(F)C(F)(F)F)cc1)n2CCOC (stereo not drawn) -12%
Cc1ccccc1NC(=O)N(CCc1nc2ccccc2[nH]1)Cc1ccccc1 -0.001%
CC(C(=O)NCc1ccccc1)N(Cc1ccccc1Cl)C(=O)c1snc(C(N)=O)c1N (stereo not drawn) 30.8%
CCCC(=O)N1CCc2cc(-c3nc(N)sc3C)ccc21 -2.96%
O=C(NCCn1cc(SCC(=O)N2CCOCC2)c2ccccc21)c1c(F)cccc1F -9.21%
COc1ccccc1NC(=O)CN1CCN(CC(=O)Nc2ccc(C)c(F)c2)CC1 -39.7%
COc1ccc(NC(=O)Nc2nnc(-c3ccccc3SCc3ccccc3)s2)cc1 56.2%
COc1ccc(-c2nnc(SCC(=O)Nc3ncc(C(F)(F)F)cc3Cl)n2CC(C)C)cc1 -12.1%
COCCN(C(=O)COC(=O)c1ccccc1Nc1ccccc1)c1c(N)n(Cc2ccccc2)c(=O)[nH]c1=O -34.6%
CNC(=O)c1ccc(Nc2nnc(-c3ccc(O)cc3)c3ccccc23)cc1 -10.1%
Cc1cc(N2CCN(C(=O)c3ccco3)CC2)n2ncc(-c3ccccc3)c2n1 0.033%
CS(=O)(=O)N1CCc2cc(C(=O)Nc3cccc([N+](=O)[O-])c3)ccc21 -0.139%
CCOc1ccc(NC(=O)CN2CCN(CC(=O)Nc3ccc(N(C)C)cc3)CC2)cc1 3.38%
CCc1cc2c(=O)c(-c3ccc4c(c3)OCCO4)coc2cc1OS(C)(=O)=O -7.65%
CCOc1ccc(CCNC(=O)Cn2ncn3nc(-c4ccc(OC)cc4)cc3c2=O)cc1 -20%
COc1ccc([C@H]2CC(=O)C=C(c3cccc4c3sc3ccccc34)C2)cc1OC -55.4%

Source: PubChem BioAssay AID493194 (Broad Institute, 2011)
